Bioassay records as filed in PubChem.
A selection: hits, their analogues and other compounds. The true share with any hit is near 1.3%.
EPAC2 antag: qHTS for Antagonist of cAMP-regulated guanine nucleotide exchange factor 2 (EPAC2): primary screen | EPAC2 GEF exchange of Rap1B-BODIPY-GDP, fluorescence | Potency, µM (series often up to 114 µM), for the others: at the top dose activity, negative = inhibition, most hits filed as inhibitors | 360,000 tested, 0.18% active; further: on the % scale 0 is the no-effect control and ±100 the full control effect; nearly all actives have a fitted effect of over 45% in size
RGS4 inhibitor: Inhibitors of Regulator of G Protein Signaling (RGS) 4: qHTS | Potency, µM (titrated, usually from 114 µM), for inactives: at the highest dose activity change, negative = inhibition, usual class: inhibitors | Regulator of G-protein signaling 4 (Homo sapiens), P49798 | Transcreener GDP fluorescence polarization, RGS4-accelerated GTP hydrolysis | 390,000 tested, 0.039% active; further: on the % scale 0 is the no-effect control and ±100 the full control effect; nearly all actives have a fitted effect of over 75% in size
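MLSMR compounds (23 nl, pin-transferred) preincubated 10 min at room temperature with a 500nM (2x) first reagent, then RGS4 at 900nM (2x) plus Transcreener GDP mix added; fluorescence polarization (620/688 nm) read before and after 90 min at 30 °C.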
EPAC1 antagonist: qHTS for Antagonist of cAMP-regulated guanine nucleotide exchange factor 3 (EPAC1): primary screen; Rap guanine nucleotide exchange factor 3 (Homo sapiens), O95398; EPAC1 GEF assay, Rap1b-BODIPY-GDP exchange fluorescence; Potency, µM (top dose mostly 115 µM), for inactives: at the top dose activity change, negative = inhibition, usual class: inhibitors; 360,000 tested, 0.14% active;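 further: plate controls were vehicle for no effect and positive control for full effect; nearly all actives have a fitted effect of over 50% in size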
EPAC2 ag: qHTS for Agonist of cAMP-regulated guanine nucleotide exchange factor 4 (EPAC2): primary screen; Rap guanine nucleotide exchange factor 4 (Homo sapiens), Q8WZA2; EPAC2 activation, biochemical qHTS; response scale: 100% = 6.5 mM cAMP response; Potency, µM (highest dose often 154 µM), for the others: at the top dose activation, most hits filed as activators; 360,000 tested, 0.079% active; AID 720711, 2013; further: nearly all actives have a fitted effect of over 50% in size
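Each well held 100 nM EPAC2, 250 nM RAP1B-BODIPY-GDP and 50 uM GDP. Fluorescence, read at 5-min intervals to 30 min, was referenced to a 6.5 mM cAMP positive control.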
EPAC1 agonist: qHTS for Agonist of cAMP-regulated guanine nucleotide exchange factor 3 (EPAC1): primary screen | EPAC1 agonist qHTS, biochemical assay; response scale: 100% = response to 6.5 mM cAMP | Potency, µM (doses to about 154 µM), inactives show at the highest dose activation, hits mostly activators | AID 720707, 2013 | 360,000 tested, 0.073% active | Rap guanine nucleotide exchange factor 3 (Homo sapiens), O95398; further: nearly all actives have a fitted effect of over 60% in size
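Nucleotide exchange assay: 100 nM EPAC1 with 250 nM Rap1B loaded with BODIPY-GDP and 50 uM GDP, room temperature. Fluorescence (480/540 nm) read every 5 min for 30 min; signal change normalized to 6.5 mM cAMP as full agonist.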
BRCA1 expr up: qHTS Assay to Identify Small Molecule Activators of BRCA1 Expression; MCF7-BRCA1-FFLuc reporter, luminescence, 48 h; response scale: scaled: vehicle 0%, 10 µM genistein 100%; Potency, µM (series often up to 46.1 µM), without a hit: at the highest dose activation, hits mostly activators; 380,000 tested, 1.1% active; AID 624202, 2012; further: nearly all actives have a fitted effect of over 80% in size
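Compounds are tested at multiple concentrations on MCF7 BRCA1-luciferase reporter cells seeded at 2000 per well; after 48 h, a single luminescence end-point is taken and curves fitted to the normalized data.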
Starred values were filed as active, the others as inactive; i = inactive; ? = inconclusive; . = not tested or not shown; [ ] = another dose, or the depositor's remark. The call rests on the fitted dose curve; in most records, active means well fitted curve in the direction sought with a large enough effect; inconclusive means small, poorly fitted or top-dose-only effect, or another doubt; inactive means no such curve, though single readings can be large; an effect the other way counts as inactive or inconclusive. Potency means the concentration at half of the fitted maximal effect.

SMILES	EPAC2 antag	RGS4 inhibitor	EPAC1 antagonist	EPAC2 ag	EPAC1 agonist	BRCA1 expr up
CC(C)C(=O)Nc1ccc(NC(=O)c2ccccn2)cn1	-1%	-15%	8%	0%	1%	2.5µM*
O=C(O)C(c1ccccc1)N1C(=O)/C(=C\c2ccc(O)c(O)c2)SC1=S (configuration not stated)	22µM*	-21%	32µM*	-2%	-3%	-3%
Cc1nc(N)ncc1Sc1ccc(Cl)cc1	2%	-10%	12%	0%	11%	-9%
CC(C)(C)c1ccc(OCCC(=O)OCC(=O)Nc2ccc(N3CCOCC3)cc2)cc1	-2%	-8%	-17%	-15%	71µM*	-39%
Clc1ccc(CON/C=N/c2ncnc3sccc23)cc1	-15%	12%	-21%	7.9µM*	18%	-26%
Cc1ccccc1N(CC(=O)NCCSCc1ccco1)S(C)(=O)=O	-4%	-32%	18%	-5%	-6%	2%
Cc1cccc(C(=O)NCC(=O)OCC(=O)N2CCN(S(=O)(=O)c3ccc(C)cc3C)CC2)c1	-3%	10%	7%	9%	4%	-26%
COc1cccc(/C=C/C(=O)NCC2CCCCC2)c1	-7%	21%	26%	7%	4%	53%
COc1cccc(NC(=O)CCc2c(C)nc3ncnn3c2C)c1	.	-2%	.	.	.	15%
O=C(N/N=C1\CCc2ccccc21)c1ccccc1Cl	6%	-1%	10%	6%	7%	2µM*
COc1ccc(CNC(=O)/C(C)=C\C(=O)O)cc1	2%	1%	2%	1%	-1%	8%
Cc1nc(Nc2cnc(/C=C/c3cc(C(=O)Nc4cccc(C(F)(F)F)c4)ccc3C)cn2)cc(N2CCNCC2)n1	50µM*	?	-22%	?	8%	-78%
COc1ccc(-c2csc(C3=C(O)CN(CCCN4CCCC4=O)C3=N)n2)cc1OC	-10%	-16%	-21%	12%	-7%	14%
CC1CCN(c2ccc(C(=O)NCCc3ccccc3)cn2)CC1	-12%	27%	-3%	14%	14%	?
CN1CC=C2C(C#N)=C(N)C(C#N)(C#N)C(CCc3ccccc3)C2C1 (configuration not stated)	45µM*	-22%	?	50µM*	?	-49%
O=C(NNC(=O)c1ccncc1)Nc1ccc([N+](=O)[O-])cc1	-3%	6%	13%	7%	1%	-29%
O=C(O)/C=C/C(=O)NNC(=O)c1ccccc1Br	-2%	8%	19%	0%	10%	1%
COc1ccc(N(C(=O)c2snc(C(N)=O)c2N)C(C(=O)NC2CCCC2)c2cccs2)cc1OC (configuration not stated)	-16%	-25%	50µM*	3%	-14%	-5%
CCC(=O)Nc1nc2cc(OC)ccc2s1	-3%	-28%	-8%	4%	5%	?
Cc1nc(COC(=O)c2c(C)nn(-c3ccccc3)c2C)cs1	23%	-12%	4%	3%	9%	13µM*
O=C1c2ccccc2S(=O)(=O)N1CC1CC(c2ccccc2Cl)=NO1 (configuration not stated)	-10%	18%	-23%	0%	10%	5µM*
